Compound activity from PubChem BioAssay.
Lassa entry inh: inhibitors of Lassa virus binding or cell entry | 1.2% of 300,000 active | Lassa virus pseudotype entry inhibition, cell reporter | Potency, µM (titrated, usually from 37.9 µM), hits mostly inhibitors | AID 540256; calls by dose curve; tested in HEK293 cells; note: nearly all actives have a fitted effect of over 50% in size
FMDV inh: blocks foot and mouth disease virus | 1.2% of 410,000 active | AID 1159524 | Potency, µM (doses to about 57.9 µM), usual class: inhibitors | FMDV antiviral cell-based qHTS; calls by dose curve; tested in HEK293T cells; note: read-out not given here; nearly all actives have a fitted effect of over 45% in size
Vaccinia mCherry: inhibitors of vaccinia virus infection (mCherry reporter signal). Vaccinia virus mCherry reporter infection, fluorescence. Potency, µM (doses to about 36.5 µM), usual class: inhibitors. 0.63% of 310,000 active; calls by dose curve; tested in A549 cells; note: nearly all actives have a fitted effect of over 35% in size
MARV entry inh: Marburg virus entry inhibition | AID 540276 | 1.8% of 300,000 active | Marburg virus pseudotyped entry inhibition, cell reporter | Potency, µM (doses to about 37.8 µM), most hits filed as inhibitors; calls by dose curve; tested in HEK293 cells
Vaccinia Venus: vaccinia inhibition (Venus reporter); Vaccinia virus Venus reporter expression, fluorescence; Potency, µM (series often up to 36.5 µM), hits mostly inhibitors; 0.46% of 330,000 active; AID 720580; calls by dose curve; tested in A549 cells; note: nearly all actives have a fitted effect of over 30% in size
HCMV inh: human cytomegalovirus inhibition; activity change, negative = inhibition, % at 57.5 µM; 4.5% of 410,000 active; AID 1259415; HFF cells, HCMV-luciferase reporter, 72 h; active compounds read low; in the data active = activity change below about -60%; inconclusive = no clear call, values can overlap the other calls; inactive = above about -39%
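Cell-based, HFFs, 1000 cells/well, 16 h 37C; cpds in DMSO + HCMV-luc, MOI 1 PFU/cell; 72 h 37C; OneGlo luminescence after 5 min RT; norm. to buffer vs Salinomycin 10uM.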
A number is an active result; – = inactive; ? = inconclusive; · = no result shown; [ ] = another dose, or the depositor's remark. Compounds with a hit are over-represented: about 6.5% of the library has one in this group of screens.

SMILES	Lassa entry inh	FMDV inh	Vaccinia mCherry	MARV entry inh	Vaccinia Venus	HCMV inh
CCn1c(CN2CCC(C)CC2)nc2cc(NC(=O)COc3ccc(Cl)c(C)c3)ccc21	?	17.8µM	–	?	?	?
N#Cc1ccc(C(=O)NNC(=O)c2cccc(S(=O)(=O)N3CCOCC3)c2)cc1	–	–	–	–	–	–
CC(C#N)Sc1ccc(S(=O)(=O)N(C)C2CCCCC2)cn1 (configuration not stated)	·	–	·	·	·	-62
O=c1c2ccccc2nc2n1CCN2Cc1ccc(Cl)cc1	–	·	–	?	?	-88.4
COc1ccc(CNC(=O)c2cnn(-c3ncc4c(n3)-c3ccccc3CC4)c2C)cc1OC	·	–	–	·	–	·
CC12CCCCCC3=CC(=O)C=C[C@]31OCC2 (some centres not stated)	·	·	·	·	·	–
Cc1ccc(O)c(C(=O)c2cnn(C(=O)COc3ccc(Cl)cc3)c2)c1	–	–	–	–	–	-61
Cc1cc(Nc2ccccc2C)nc(-n2nc(C)cc2C)n1	?	–	–[7.34 µM]	·	–[7.34 µM]	-69
Cc1cccc(CSc2nc3c(sc4ccccc43)c(=O)n2CCC(=O)NC(C)C)c1	–	–	–	–	–	-61
C/C(=N\NC(=S)NCc1ccccc1)c1ccc(C(C)(C)C)cc1	0.46µM	–	–	?	–	–
O=C(NNC(=S)Nc1ccc(F)cc1)C1CC1c1ccc(Cl)cc1 (configuration not stated)	0.41µM	–	–	–	–	–
N#Cc1c(N)n(C2OC(CO)C(O)C2O)c2ncnc(N)c12 (configuration not stated)	1.8µM	–	?	0.5µM	1µM	-99
CC(=O)N1c2ccc(S(=O)(=O)N3CCC(C(=O)Nc4cc(C)ccn4)CC3)cc2CC1C (configuration not stated)	·	?	·	·	·	-69
Cc1cccc(CSc2cccc3cccnc23)c1	–	–	?	?	?	-108
COc1ccc(N2CCN(C(=O)COC(=O)CC(NC(N)=O)c3ccc(Cl)cc3)CC2)cc1 (configuration not stated)	·	?	–	·	–	-62.0
C/C(=N\NC(=O)c1cccs1)c1ccncc1	·	–	·	·	·	–
CCOC(=O)c1c(C)[nH]c(C)c1C(=O)CSc1nc2ccccc2c(=O)n1-c1ccc(Cl)cc1	?	–	–	?	?	?
Cc1ccccc1-c1noc(-c2ccccc2OCC(=O)Nc2cccc([N+](=O)[O-])c2)n1	–	–	–	–	–	–
CCCCC(=O)NC(c1ccc(C(C)C)cc1)c1ccc2cccnc2c1O (configuration not stated)	·	–	·	·	·	-103
COc1ccc([C@]23Cc4c(ccc5ccccc45)[C@H](O2)C2=C(CCCC2=O)O3)cc1	·	·	·	–	·	·
CC(C)c1ccc(/C=N/n2c(COc3ccccc3)n[nH]c2=S)cc1	1.6µM	–	–	?	–	–
CCN(CC)C(=O)c1oc2ccc(S(=O)(=O)N3CC(C)CC(C)C3)cc2c1C (configuration not stated)	?	–	–	?	–	-88
O=C(Cc1ccccn1)N1CC(=O)N2[C@H](CO)[C@@H](c3ccc(Br)cc3)[C@H]2C1	·	·	·	·	·	-101
CN(C)CCCn1cnc2c(c1=N)C(c1ccccc1)c1ccc3ccccc3c1O2 (configuration not stated)	·	?	?	·	17.8µM	-98.5
O=C(CCNS(=O)(=O)c1ccc(Cl)cc1)N1CCCC1	?	–	–	–	–	-70.7
SMILES	Lassa entry inh	FMDV inh	Vaccinia mCherry	MARV entry inh	Vaccinia Venus	HCMV inh
O=C1C=C[C@]23OCC[C@@]2(c2ccccc2)CCCC3=C1	·	·	·	·	·	–
c1nc(NCCN2CCOCC2)c2c3c(sc2n1)CCCCC3	–	–	·	–	·	–
CCN(CC)S(=O)(=O)c1ccc(S(=O)(=O)N2CCCC(C(=O)NC3CC3)C2)cc1 (configuration not stated)	–	?	–	?	–	-82.6
O=C(OCc1cc(=O)n2nc(C3CC3)sc2n1)c1ccc(NC(=O)c2ccccc2F)cc1	–	–	–	·	–	–
COc1ccccc1CC(=O)NO	·	·	–	·	–	·
CCn1c(/C=C/N(C)c2ccccc2)[n+](CC)c2ccc(Cl)cc21	8.2µM	·	–	?	–	-94
CCOC(=O)COc1c(Cl)cc(C2NC(=S)NC(c3ccccc3)=C2C(C)=O)cc1OCC (configuration not stated)	–	–	–	–	–	-60.3
O=C(/C=C/c1ccccc1)c1ccccn1	–	–	–	–	–	–
Cc1ccc(C(C)C)cc1NC(=O)Nc1ccc([N+](=O)[O-])cc1	·	?	?	·	10µM	-102.1
C[C@H]1CCCC=CC2C[C@H](O)C[C@@H]2[C@H](O)C=CC(=O)O1 (some centres not stated)	·	–	?	·	?	·
CCOC(=O)C1(CCc2ccccc2)CCN(Cc2cccc3c2OCO3)CC1	?	?	–	13µM	–	?
CCC1(OC(=O)CN(C)C)C(=O)OCc2c1cc1n(c2=O)Cc2cc3c(N)cccc3nc2-1 (configuration not stated)	?	–	?	?	?	·
Cc1ccc(C(=O)NNC(=S)NC(=O)c2ccccc2)cc1	?	–	?	–	?	-85
COc1cccc(-c2nc(CS(=O)(=O)CC(=O)Nc3c(C)cccc3C)c(C)o2)c1	·	–	–	–	?	?
Cc1ccc2oc(-c3ccc(NC(=O)CC(C)C)cc3)nc2c1	–	–	–	?	–	–
COc1ccc(-c2n[nH]c3c2CN(C(=O)c2ccc(OC)c(OC)c2)CC3)cc1	·	?	·	·	·	–
COC(=O)c1ccc(OCC(=O)c2ccc(O)cc2O)cc1	?	–	·	–	·	-61
Cc1ccc(S(=O)(=O)NCCC(=O)NCCCSc2ccccc2)cc1	·	–	·	·	·	-75
Nc1ccc(Br)cc1Br	·	–	–	·	–	–
O=C(NCCc1cnc[nH]1)c1cccs1	·	–	·	·	·	–
CCN(c1ccccc1)S(=O)(=O)c1cccc(C(=O)OCC(=O)c2c(N)n(C)c(=O)n(C)c2=O)c1	·	–	·	·	·	–
COc1ccc(C)cc1NC(=O)c1cc(S(=O)(=O)NCCC2=CCCCC2)ccc1F	–	–	–	·	–	–
